# Screening data from PubChem.
# Shown are actives, neighbours in structure and some others; about 2.1% of the full set was active somewhere.
# FUS suppressor: FUS proteinopathy suppression in yeast | S. cerevisiae FUS-expressing, growth rescue, OD600, 24 h | 390,000 compounds, 0.24% hits | AID 1347120 | Potency, µM (doses to about 76.6 µM), hits mostly activators;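 further: plate controls were DMSO vehicle for no effect and reference control for full effect; nearly all actives have a fitted effect of over 55% in size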
#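 Compound concentration series was pinned onto galactose-induced FUS-expressing yeast seeded at OD 0.005. Plates sat 24hr at 30C; absorbance at 600 nm gave growth. DMSO served as background control.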
# aSyn yeast inh: inhibitors of alpha-synuclein toxicity in yeast | 370,000 compounds, 0.14% hits | Yeast expressing alpha-synuclein, growth rescue, BacTiter-Glo, 24 h | AID 652106 | Potency, µM (titrated, usually from 46.1 µM), for inactives: at the top dose growth rescue (activation), actives largely listed as activators; further: % of control where 0% means no effect; nearly all actives have a fitted effect of over 65% in size
#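 Screening used galactose-induced yeast with toxic alpha-synuclein levels, exposed to compound for 24 hr at 30 deg C. Cell growth, read with BacTiter-Glo luminescence, gave the measured signal.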
# TDP-43 yeast inh: rescues yeast growth from TDP-43 toxicity | AID 652104 | TDP-43 expressing yeast growth rescue, BacTiter-Glo, 24 h | Potency, µM (top dose mostly 46.1 µM), inactives show top-dose growth rescue (activation), usual class: activators | 410,000 compounds, 1.8% hits; further: % of control where 0% means no effect; nearly all actives have a fitted effect of over 50% in size
#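 Yeast expressing TDP-43 (pregrown in raffinose, seeded at OD600=0.02 in galactose medium) exposed to compounds 24 hr at 30 deg C. Growth read by BacTiter-Glo luminescence; rescue of toxicity appears as increased signal.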
# Abeta rescue: compounds reversing amyloid beta toxicity in yeast | Potency, µM (top dose mostly 46.1 µM), hits mostly activators | yeast expressing A-beta42, growth rescue, OD600, 48 h; response scale: 0% DMSO, 100% iron-clioquinol control | 410,000 compounds, 0.063% hits; further: nearly all actives have a fitted effect of over 55% in size
#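 Yeast growth medium received pinned compounds, then yeast cells expressing toxic A-beta were added; plates incubated at 30 C for 48 hr. Growth read as absorbance at 600 nm, normalized to DMSO and equimolar FeCl3 plus clioquinol controls.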
# An asterisk follows results filed as active; i = inactive; ? = inconclusive; · = no result shown; ! = not active in a repeat; [ ] = remark or other dose. The call rests on the fitted dose curve; in most records, active means well fitted curve in the direction sought with a large enough effect; inconclusive means small, poorly fitted or top-dose-only effect, or another doubt; inactive means no such curve, though single readings can be large; an effect the other way counts as inactive or inconclusive. Potency means the concentration at half of the fitted maximal effect.
SMILES,FUS suppressor,aSyn yeast inh,TDP-43 yeast inh,Abeta rescue
Cc1cc(NC(=O)/C=C\C(=O)O)c([N+](=O)[O-])cc1C,i,3%,22µM*,i
C/C(=N\Nc1nc2c(s1)CCCC2)c1ccccc1,?,7%,20µM*,i
CCCCCCCCN1C(=O)[C@H](CC(=O)N2CCCCC2)C[C@@]2(C(=O)OC)CC(C)(C)CC=C12,?,-36%,8%,i
O=C(OCc1cc(=O)n2nc(C3CCCCC3)sc2n1)c1ccc(F)cc1,i,·,22%,i
CCN(CC)C(=O)CC[C@@H]1CC[C@]2(CCCN(C(=O)c3ccccc3)C2)O1,i,·,·,·
COC(=O)c1cccc(Cn2ccc3ccc(-c4ccc5ccn(C(=O)C6CC6)c5c4)cc32)c1,i,·,·,·
O=C(CNC(=O)c1ccccc1Br)N/N=C/c1cc(Br)ccc1O,i,3%,-3%,i
O=[N+]([O-])c1cccc(-c2nn(-c3ccccc3)cc2CO)c1,i,5%,13µM*,i
CCCc1nn2c(=O)cc(COC(=O)c3ccc(NC(=O)COc4ccccc4F)cc3)nc2s1,i,·,29%,i
C[C@H](CO)N1C[C@H](C)[C@@H](CN(C)C(=O)Nc2ccc(C(F)(F)F)cc2)Oc2c(NC(=O)NC3CCCCC3)cccc2C1=O,28µM*,7%,-2%,i
COc1ccccc1C1CCN(C(=O)c2cccs2)CC1,i,-3%,13µM*,i
O=C(CSCc1cnn(-c2ccccc2)c1-n1cccc1)NCc1cccnc1,i,-3%,·,i
COCc1ccc(C(=O)N2CCCC(C(=O)c3cc(F)ccc3F)C2)s1 (stereo not drawn),i,-4%,11µM*,i
Cc1ccc(Nc2nc3ccccc3c3nnc(C)n23)cc1Cl,i,·,13%,i
COc1cccc(C2CC(=O)Nc3c2c(=O)n(C)c2nc4ccccc4n32)c1OC (stereo not drawn),i,1%,5%,i
CCOC(=O)CC(=O)CSc1nc2c(cc1C#N)CCCCCC2,11µM*,-3%,18%,i
Cc1ccc(-c2csc3ncnc(SCC(=O)NCc4ccc5c(c4)OCO5)c23)cc1,i,2%,-1%,i
Cc1ccc(Cl)cc1N1CCN(C(=O)c2noc3c2CCCC3)CC1,i,·,22µM*,i
O=C(/C=C/c1ccc2c(c1)OCO2)N1CCN(c2ccccc2F)CC1,·,5%,35µM*,i
O=c1[nH][nH]c2c1C(c1ccc(F)cc1)OC(CCc1ccccc1)C2 (stereo not drawn),i,14%,20µM*,i
COc1ccc(C(=O)/C=C/C(=O)N(Cc2ccc(F)cc2)C(C(=O)NC2CCCCC2)c2ccncc2)c(O)c1 (stereo not drawn),·,25µM*,20µM*,i
Cc1cc(SCC(=O)OCC(=O)N2CCN(C(=O)c3ccco3)CC2)c(C)cc1Br,i,11%,8%,i
CCCN(Cc1ccccc1)C(=S)Nc1ccc(F)cc1,i,-3%,18µM*,i
Cc1nc(C)c(-c2ccc(SCc3ccccc3C)nn2)s1,i,1%,16µM*,i
O=C(c1cc2ccccc2cc1O)N1CCN(c2cccc(Cl)c2)CC1,i,13%,11µM*,?
SMILES,FUS suppressor,aSyn yeast inh,TDP-43 yeast inh,Abeta rescue
Cc1ccc(OCCCC(=O)ON=C(N)c2ccccc2C)cc1,i,12%,?,i
O=C(O/N=C\c1ccc(N2CCOCC2)c([N+](=O)[O-])c1)c1ccccc1Cl,·,12%,14µM*,i
CCc1ccc(N=c2c([N+](=O)[O-])nn(-c3ccccc3)n2O)cc1,i,18%,13µM*,?
CN1[C@@H](Cc2ccccc2)COc2cc(F)ccc2S1(=O)=O,i,·,·,·
Clc1ncnc2c1oc1ccccc12,i,-4%,18%,i
Cc1cc(C)cc(NC(=S)NCc2cccs2)c1,·,-4%,5%,i
Cc1ccccc1OCC(=O)Nc1ccc(N2CCN(C(=O)c3ccco3)CC2)cc1,i,2%,16µM*,?
Cc1cccc(N2CCN(C(=O)C(C)n3nc(C)n4c(cc5occc54)c3=O)CC2)c1C (stereo not drawn),i,6%,22µM*!,i
O=C1C=C(c2ccc(OC(F)(F)F)cc2)C[C@@H](c2ccc(F)cc2)C1,i,-7%,14µM*,?
Cc1nnc(NC(=O)Cc2ccc(OCc3c(C)noc3C)cc2)s1,14µM*,-2%,-6%,i
CCOc1ccc2oc(=O)cc(CN3CCN(Cc4ccc(F)cc4)CC3)c2c1,i,·,4%,i
Cc1ccc2c(c1)-c1c(cnn1CC(=O)N(Cc1ccco1)C1CCCCC1)CO2,i,15%,35µM*,i
Cc1cc(N(C)C)ccc1/C=C/c1ccnc2ccccc12,·,-15%,·,·
Cc1occc1C(=O)N/N=C/c1ccc(-c2ccccc2)cc1,i,-33%,-37%,i
O=[N+]([O-])c1cccc(C(=S)N2CCN(c3ccccc3)CC2)c1,·,10%,13µM*,i
O=C(NCc1ccc2c(c1)OCO2)c1cc([N+](=O)[O-])ccc1N1CCCCC1,·,9%,20µM*,i
COc1ccc(N2CCN(S(=O)(=O)c3ccc4c(c3)CC(C)N4C(C)=O)CC2)cc1 (stereo not drawn),i,·,-9%,i
CCc1ccc([C@H]2C(C(=O)O)=C[C@@H](C(C)(C)C)N2S(=O)(=O)c2ccc(C)cc2)cc1,i,-14%,14µM*,i
Cc1cc(C)c(O)c(-c2n[nH]c3c2C(c2cccc(O)c2)N(Cc2ccco2)C3=O)c1 (stereo not drawn),32µM*,-1%,-9%,i
COc1cccc(CNC(=O)C2CCCN(c3ncccn3)C2)c1OC (stereo not drawn),i,·,·,·
CCc1ccc(NC(=O)Cn2c(=O)c3cccn3c3ccccc32)cc1,i,-11%,-9%,i
CCCCN(CC)C(=O)CCn1c(=O)c2cccn2c2cccnc21,i,·,?,i
Cc1ccc(C(=O)O)cc1-n1c(C)ccc1-c1ccccc1,i,·,4%,i
COC(=O)c1c(SCC(=O)Nc2cc(C)cc(C)c2)[nH]c2ccccc2c1=O,i,·,24%,i
Cc1ccc2nc(N(Cc3cccnc3)C(=O)C3CCCCC3)sc2c1,i,·,5.6µM*,i
Cc1cc(C)nc(SC2c3cccc4cccc(c34)C2NS(=O)(=O)c2ccccc2)n1 (stereo not drawn),i,-2%,?,i
Cc1ccc(Cn2ccnc2SCC(=O)Nc2nc3ccccc3s2)cc1,?,·,22µM*,i
O=C(Nc1ncc2c(n1)-c1ccccc1CC2)c1ccc(Cl)cc1,i,13%,3%,i
CCc1ccc(OC)c(-c2csc(N)n2)c1,i,-23%,16%,i
CCc1cccc(NC(=O)c2cnc(SC)nc2-c2ccccc2)c1,?,·,?,i
